Source: PubChem BioAssay AID689 (Sanford-Burnham Center for Chemical Genomics, 2007)
Screen size: about 62,000 compounds; about 80 (0.1%) were called active. No rule for the calls is given here. The list is a sample of the results. Results with a measured potency or affinity are listed apart.

target: Ephrin type-A receptor 4 (Mus musculus) (UniProt Q03137); assay: EphA4 ligand-binding antagonists – biochemical, colorimetric, mouse EphA4, primary screen (AID 689); details: EphA4-AP binding to KYL peptide, pNPP A405, at 10 µM, active compounds read high
Sequence (Q03137 whole entry, looked up): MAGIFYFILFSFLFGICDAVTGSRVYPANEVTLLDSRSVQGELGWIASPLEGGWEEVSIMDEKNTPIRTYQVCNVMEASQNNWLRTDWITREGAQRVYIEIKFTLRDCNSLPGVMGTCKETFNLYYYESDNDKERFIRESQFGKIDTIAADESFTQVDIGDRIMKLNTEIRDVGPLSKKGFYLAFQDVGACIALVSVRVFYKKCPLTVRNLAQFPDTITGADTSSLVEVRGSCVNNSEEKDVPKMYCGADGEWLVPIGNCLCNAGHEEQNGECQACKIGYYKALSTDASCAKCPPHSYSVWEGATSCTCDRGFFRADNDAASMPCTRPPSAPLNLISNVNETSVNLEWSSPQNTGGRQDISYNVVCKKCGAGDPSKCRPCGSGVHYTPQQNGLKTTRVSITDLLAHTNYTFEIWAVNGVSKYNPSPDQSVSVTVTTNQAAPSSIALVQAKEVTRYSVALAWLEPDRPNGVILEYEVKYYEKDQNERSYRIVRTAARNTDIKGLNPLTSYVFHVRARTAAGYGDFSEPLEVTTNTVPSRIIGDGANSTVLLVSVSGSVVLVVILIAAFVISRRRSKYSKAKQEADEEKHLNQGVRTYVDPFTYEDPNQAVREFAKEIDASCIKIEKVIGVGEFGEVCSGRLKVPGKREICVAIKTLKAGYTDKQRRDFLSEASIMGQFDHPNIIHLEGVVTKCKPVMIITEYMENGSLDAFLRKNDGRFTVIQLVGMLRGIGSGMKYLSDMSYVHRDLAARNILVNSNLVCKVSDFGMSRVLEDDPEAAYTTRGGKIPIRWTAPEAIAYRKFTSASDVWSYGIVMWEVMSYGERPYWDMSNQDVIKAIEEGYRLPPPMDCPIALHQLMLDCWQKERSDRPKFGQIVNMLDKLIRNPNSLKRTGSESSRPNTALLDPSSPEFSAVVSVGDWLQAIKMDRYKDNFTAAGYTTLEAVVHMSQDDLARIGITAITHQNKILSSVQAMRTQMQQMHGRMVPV

inhibition, inactive:
CCOC(=O)C(O)(CCC(O)(C(=O)OCC)C(=O)OCC)C(=O)OCC -4.3%, O=C1CCC(C23CC4CC(CC(C4)C2)C3)=NN1 -8.4% [this sample at 5 µg/mL], Oc1ccc(-c2cn3c(n2)SCC3)cc1 4.1%, Cc1nc(-c2ccc(O)c(O)c2)cs1 1.8%, Cc1onc(-c2ccccc2Cl)c1C(=O)Nc1ccc(N2CCOCC2)cc1 1.6%, O=C1c2nc3ccccn3c2C(=O)N1Cc1ccccc1 6.8%, CCOc1ccc(S(=O)(=O)N(CC(=O)O)c2ccccc2)cc1 0.2%, Cc1ccc(N(CC(=O)N/N=C/c2ccco2)S(=O)(=O)c2ccccc2)cc1 15.6%, Cc1ccc(-c2nc3ncccc3o2)cc1NC(=O)COc1ccccc1 4.8%, CCOC(=O)c1cnc2c(OC)cccc2c1N1CCN(c2ccccc2OC)CC1 3.2%, Cc1cccc(Cn2cc(/C=C/[N+](=O)[O-])c3ccccc32)c1 40.7%, O=[N+]([O-])/C=C/c1cn(Cc2ccc(F)cc2)c2ccccc12 30.9%, Cc1ccc(NC(=O)N2Cc3ccccc3CC2C(=O)NC(C)(C)C)cc1 (stereo not drawn) 1%, O=C(/C=C/c1ccc2c(c1)OCO2)c1ccc(Br)cc1 3.2% [this sample at 5 µg/mL], CNc1ccc(Br)cc(C(=O)/C=C/c2ccc3c(c2)OCO3)c1=O 32.2%, CCOC(=O)c1sc(NC(NC(=O)c2ccco2)(C(=O)OC)C(F)(F)F)nc1C (stereo not drawn) 4.3%, CCN1/C(=C/C(C)=O)Sc2ccccc21 -0.8% [this sample at 5 µg/mL], CCN1/C(=C/c2ccc3ccccc3[n+]2CC)C=Cc2ccccc21 2%, Cn1c(=O)[nH]c(=O)c2c1nc(CN1CCN(c3cccc(Cl)c3)CC1)n2CCN1CCOCC1 8.6%, O=C(c1sc2ccccc2c1Cl)N(Cc1ccco1)C1CCS(=O)(=O)C1 (stereo not drawn) -4.2%, COc1ccccc1C1C(C(N)=O)=C(C)Nc2nc(-c3ccccc3Cl)nn21 (stereo not drawn) -24.8%, Cc1cc(/C=C2\SC(=S)NC2=O)c(C)n1C1CC1 9.1%, Cc1cc(C=C2C(=O)N(C)C(=O)N(C)C2=O)c(C)n1C 3.4% [this sample at 5 µg/mL], O=C(c1ccccc1)N1CCN(C(=O)C23CC4CC(CC(C4)C2)C3)CC1 -9.8%, O=C1c2ccccc2NC(c2ccc(Cl)c(Cl)c2)N1Cc1ccccc1 (stereo not drawn) 7.9% [this sample at 5 µg/mL], Cc1ccc(C)c(S(=O)(=O)Nc2ccccc2)c1 5.9% [this sample at 5 µg/mL], CCOc1cc(C(=S)N2CCOCC2)ccc1OS(=O)(=O)c1ccc(NC(C)=O)cc1 -6.9%, Cc1occc1-c1nnc(SCC(=O)c2c[nH]c3ccccc23)n1C 0.9%, Cc1cccc(C)c1NC(=O)CSc1nnc(-c2ccoc2C)n1C -4.3%, Cn1c(SCC(=O)NC2CCCC2)nc2cccnc21 -0.5%, Cc1c(C(=O)NCCc2ccccc2)oc2ccc(S(=O)(=O)N3CCC4(CC3)OCCO4)cc12 -4.2%, COc1ccc(CNC(=O)c2ccc(S(=O)(=O)N3CCCC3)cc2)cc1OC -5.4%, Cc1cc2cc(CNC(=O)C3CC3)ccc2n1C -5.8%, COc1ccccc1NC(=O)Cc1csc(N)n1 3.7%, CCCCN(C)C/C(O)=C(\C#N)c1nc(-c2ccccc2)cs1 -4.9%, CCCCN(CCCC)c1nc2ccccc2nc1C(C#N)C(=O)NCCCOC (stereo not drawn) 13.6%, Cc1c(NC(=O)c2ccc(CSc3ccc(Cl)cc3)cc2)c(=O)n(-c2ccccc2)n1C -7.2% [this sample at 5 µg/mL], Cc1ccc2c3c1C(=O)C(=O)N3C(C)(C)CC2C (stereo not drawn) -4.8%, O=C(COc1ccc(Cl)cc1)N(c1ccccc1)c1ccccc1 5.1% [this sample at 5 µg/mL], Cc1cccc(OCC(=O)N/N=C/c2cn[nH]c2-c2ccc(Cl)c(Cl)c2)c1 -6.5%, CCOC(=O)c1c(C)nc2c(c1-c1ccccc1)C(=O)c1ccccc1-2 -4.1%, CCOC(=O)c1ccc(COC(=O)c2ccc3c(c2)-c2ccccc2C3=O)cc1 -10.7%, CC(CCc1ccccc1)NC(=O)c1cncc(Br)c1 (stereo not drawn) 1.4%, CCOC(=O)c1c(C)oc2c1c1c(c3ccccc32)OCN(Cc2ccccn2)C1 4.9%, CCOC(=O)c1c(C)oc2c1c(C=NCC1CCCO1)c(O)c1ccccc12 (stereo not drawn) -5.6%, Cn1c(NCc2c[nH]c3ccccc23)nc2ccccc21 -8.4%, CCOC(=O)c1csc(NC(=O)CSc2nnnn2CC)n1 -8.3%, Cc1ccc(S(=O)(=O)N2CCSC2c2ccco2)cc1 (stereo not drawn) -2%, CCOCCCn1c(SCC(=O)NCc2ccco2)nc2c(sc3ccccc32)c1=O 7.8%, Oc1c(C(Nc2ccccn2)c2ccccn2)ccc2cccnc12 (stereo not drawn) 6.9%, Cc1ccc2ccc(C(Nc3ccccn3)c3ccccc3)c(O)c2n1 (stereo not drawn) 18.4%, CC(=NCCc1ccccc1)C1=C(O)CCC1=O -2.3%, COc1ccccc1NC(=O)CSc1nnc(-c2ccco2)n1Cc1ccco1 -25.5%, COc1cccc(-c2nnc3sc(-c4ccccn4)nn23)c1 -6.2%, Cn1c(=O)oc2cc(S(=O)(=O)N3CCN(c4cccc(Cl)c4)CC3)ccc21 -5.3%, O=C1/C(=C/c2ccc(I)o2)SC(=S)N1Cc1ccccc1 -12.6% [this sample at 5 µg/mL], Cc1ccc(/C=C2\SC(=S)N(Cc3ccccc3)C2=O)o1 -10.8%, O=C(c1coc(=O)c(Br)c1)N1CCCc2ccccc21 21.7%, CC1(C)CC(NC(=O)c2coc(=O)c(Br)c2)CC(C)(C)N1 -9.8%, O=C(CSCc1ccccc1Cl)NNC(=S)Nc1ccccc1 -12.3%, COc1cc(/C=C2/SC(=S)N(CC(=O)Nc3cccc(C(=O)O)c3)C2=O)cc(OC)c1OC -3.5% [this sample at 5 µg/mL], COc1cc(/C=C2\SC(=S)N(Nc3ncc(C(F)(F)F)cc3Cl)C2=O)ccc1O 46.2%, CCOc1cc(/C=C2\SC(=S)N(Nc3ccccc3)C2=O)ccc1O 16.9%, O=C1/C(=C/c2ccc(F)cc2)SC(=S)N1Nc1ncc(C(F)(F)F)cc1Cl -6.5%, CC(=O)NCCNC(=O)[C@H](Cc1ccccc1)NC(=O)c1cccs1 -9%, CC1CC(C)CN(CC(C)(C)NS(=O)(=O)c2ccc(Cl)cc2)C1 (stereo not drawn) -13.3%, CC(C)C1Cc2c(C#N)c(N)n(C)c(=S)c2CO1 (stereo not drawn) -8%, CCC1(C)Cc2c(C#N)c(N)sc(=S)c2CO1 (stereo not drawn) 44.1%, O=C1NC(=S)N(c2ccc(F)cc2)C(=O)C1=Cc1ccc([N+](=O)[O-])s1 31.5% [this sample at 5 µg/mL], CCSc1nnc(-c2ccncc2)o1 -3%, O=C(O)CSc1nnc(-c2ccccc2)o1 -16.7%, COC(=O)c1cccnc1NC(=S)NNC(=O)c1ccncc1 1.4%, CC1=NN(c2ccc(Br)cc2)C(=O)/C1=C/c1cccs1 -1.8%, O=C1N=C(c2ccccc2)S/C1=C\c1cccs1 5.5%, CCCCC(=O)Nc1cccc(NC(=O)c2ccc(Br)cc2)c1 -0.2%, Cc1cc(C)c2nc(N3CCCN(C(=O)c4cnccn4)CC3)c(C#N)cc2c1 11.5%, Cc1cc(C)c2nc(N3CCN(C)CC3)c(C#N)cc2c1 8.1%, Cc1ccc(N2CCCn3c2nc2c3c(=O)n(CCN3CCOCC3)c(=O)n2C)cc1 -11%, N=c1oc2ccccc2cc1-c1nc2ccccc2c(=O)[nH]1 5.9%, O=C(/C=C/c1ccc(OCc2ccccc2)cc1)c1cccc(Br)c1 14.7% [this sample at 5 µg/mL], O=C(/C=C/c1ccc(OCc2ccccc2)cc1)c1ccc(Br)cc1 -5.6% [this sample at 5 µg/mL], CC(C)(C)C1=C(C#N)C(c2ccc3c(c2)OCO3)C(C#N)=C(N)O1 (stereo not drawn) 5%, CCC1=NN2C(=N)/C(=C/c3ccc(OCc4ccccc4)cc3)C(=O)N=C2S1 0.6% [this sample at 5 µg/mL]
